TDP1 cell CPT: qHTS for Inhibitors of human tyrosyl-DNA phosphodiesterase 1 (TDP1): qHTS in cells in presence of CPT. AID 686979, 2013. chicken DT40 Tdp1-/-;hTDP1 cells + 20 nM CPT, ATP luminescence, 48 h. Potency, µM (titrated, usually from 46.2 µM), usual class: inhibitors. 12% of 420,000 active; also: nearly all actives have a fitted effect of over 55% in size
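Chicken DT40 Tdp1-/- cells stably complemented with human TDP1 were seeded at 400 cells/well in medium containing 20 nM camptothecin, exposed to pin-transferred compounds, and grown at 37 °C for at least 48 hr. Viability was read as ATP luminescence.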
S-ASM inh: Inhibitors of Secretory Acid Sphingomyelinase (S-ASM): qHTS; Sphingomyelin phosphodiesterase (Homo sapiens), P17405; placental ASM, HMU-PC fluorogenic substrate, 60 min; Potency, µM (top dose mostly 57.5 µM), most hits filed as inhibitors; 0.006% of 340,000 active
Target sequence (P17405 47-631 limits assumed): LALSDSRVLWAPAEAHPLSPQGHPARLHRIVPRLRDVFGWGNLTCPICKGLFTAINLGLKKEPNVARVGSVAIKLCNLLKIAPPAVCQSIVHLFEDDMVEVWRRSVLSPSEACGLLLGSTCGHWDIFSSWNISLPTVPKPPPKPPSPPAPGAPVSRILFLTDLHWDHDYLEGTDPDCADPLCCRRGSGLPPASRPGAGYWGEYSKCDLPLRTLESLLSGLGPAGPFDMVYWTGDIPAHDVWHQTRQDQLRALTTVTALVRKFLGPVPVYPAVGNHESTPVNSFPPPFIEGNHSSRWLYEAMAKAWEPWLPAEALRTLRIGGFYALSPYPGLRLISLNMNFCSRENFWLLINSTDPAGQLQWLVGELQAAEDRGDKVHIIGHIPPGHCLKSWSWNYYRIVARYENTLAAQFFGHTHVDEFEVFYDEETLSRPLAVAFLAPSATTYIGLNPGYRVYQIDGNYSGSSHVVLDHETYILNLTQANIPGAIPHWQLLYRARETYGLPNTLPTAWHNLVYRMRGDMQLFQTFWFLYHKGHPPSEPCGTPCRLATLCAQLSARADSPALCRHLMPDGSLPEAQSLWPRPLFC
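Human placenta-derived ASM enzyme was preincubated with compound for 10 minutes at room temperature, then given fluorogenic substrate HMU-PC0 (9 uM final) for 60 minutes at 37 °C; a pH 10 stop preceded fluorescence reading at Ex 386/Em 447 nm.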
TDP1 cell noCPT: qHTS for Inhibitors of human tyrosyl-DNA phosphodiesterase 1 (TDP1): qHTS in cells in absence of CPT; 15% of 420,000 active; DT40 Tdp1-/- hTDP1 cells, no CPT, ATP luminescence, 48 h; Potency, µM (series often up to 46.2 µM), hits mostly inhibitors; AID 686978, 2013; also: nearly all actives have a fitted effect of over 55% in size
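Chicken DT40 Tdp1-/- cells complemented with human TDP1, screened without camptothecin (DMSO vehicle only), 400 cells/well. Compounds pin-transferred, cells incubated at 37 °C for at least 48 hr. Growth read as ATP-dependent luminescence (CellTiter-Glo, 30 min at RT).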
TGFb SMAD3 inh: qHTS for Inhibitors of TGF-b; HepG2 CAGA-GFP TGF-b/SMAD3 reporter, GFP fluorescence, 18 h; TGF-beta stimulated, 500 pg/mL final; Potency, µM (doses to about 46.1 µM), actives largely listed as inhibitors; 1.2% of 410,000 active; AID 588855, 2011; also: nearly all actives have a fitted effect of over 65% in size
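Inhibition was scored as loss of TGF-beta-induced (500 pg/mL final, 18 hours, 37 degrees C) GFP in HEPG2 cells carrying a CAGA-GFP reporter, in DMEM with 1% FBS. Well GFP was summed per cell; Activity was normalised to unstimulated and stimulated DMSO wells, then concentration-response fitting.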
HepG2 viability: qHTS for Inhibitors of TGF-b: Cytotox Counterscreen; HepG2 CAGA-GFP viability, ATP luminescence, 18 h; Potency, µM (top dose mostly 46.1 µM), most hits filed as cytotoxic; 0.76% of 410,000 active; AID 588856, 2011
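CellTiter-Glo luminescence gave cytotoxicity after 18 hours at 37 degrees C. The cells were HepG2 CAGA-GFP in 1% FBS DMEM, stimulated with 500 pg/mL TGF-beta after compound addition. %Activity was normalised to no-cell wells (complete cell-killing) and DMSO (no toxicity), and curves were fitted and classified.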
IL-1B inflam inh: qHTS for Inhibitors of Inflammasome Signaling: IL-1-beta AlphaLISA Primary Screen; THP-1 LPS/ATP IL-1B secretion, AlphaLISA, 16 h; active compounds read low; activity change, % at 57.5 µM; 4.7% of 360,000 active; in the data active = activity change below about -50%; inconclusive = mostly about -30% to -49%
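THP-1 cells pretreated 1 hr with compounds (up to 57.5 uM final), then stimulated with LPS (250 ng/mL final) plus ATP (1.25 mM final); secreted IL-1B measured by AlphaLISA after 16 hr, decreased signal indicating inhibition.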
Of the large screens only hits and unclear results are named; the others gave an inactive call. An excerpt weighted towards active compounds, which were near 19% of everything screened. Unless noted, calls follow the shape of the dose curve; as a rule, active = well fitted curve in the direction sought with a large enough effect; inconclusive = small, poorly fitted or top-dose-only effect, or another doubt; inactive = no such curve, though single readings can be large; an effect the other way counts as inactive or inconclusive.

O=C(N/N=C\c1c(O)ccc2ccccc12)c1ccc(O)cc1	TDP1 cell CPT inconclusive, TDP1 cell noCPT 6.5µM
CCOC(=O)c1nnn2c1nc(N1CCOCC1)c1ccccc12	none
Cc1ccc(NC(=O)CSc2ccccc2)cc1S(=O)(=O)N1CCCCC1	TDP1 cell CPT 15µM, TDP1 cell noCPT inconclusive, TGFb SMAD3 inh inconclusive
O=C(N/N=C/c1c(O)ccc2ccccc12)c1ccc[n+](CCO)c1	TDP1 cell CPT 29µM, TDP1 cell noCPT inconclusive
O=C(CCSCCC(=O)Nc1c(F)c(F)c(F)c(F)c1F)Nc1c(F)c(F)c(F)c(F)c1F	TDP1 cell noCPT inconclusive
CC(C)c1ccc(C(=O)Nc2cccnc2)cc1	none
O=C(Cc1ccccc1)N1CCCC(c2nc(-c3ccc(S(=O)(=O)N4CCCC4)cc3)no2)C1 (centres undefined)	TDP1 cell CPT inconclusive, TDP1 cell noCPT inconclusive, IL-1B inflam inh -72
Cc1ccc(-c2nc(C)c(CCNC(=O)C(=O)Nc3ccc(C)c(Cl)c3)s2)cc1	none (no result: TDP1 cell CPT, S-ASM inh, TDP1 cell noCPT, IL-1B inflam inh)
CCc1ccc(C(=O)CCC2CCCCC2=O)cc1 (centres undefined)	TDP1 cell CPT inconclusive, TDP1 cell noCPT 16µM
Cc1ccc(-n2nc3c(N4CCC(C(=O)NC5CCC(C)CC5)CC4)nnc(C)c3c2C)cc1 (centres undefined)	TDP1 cell CPT 15µM, TDP1 cell noCPT 21µM (no result: S-ASM inh, IL-1B inflam inh)
CC(=O)NC1CC(=O)N(c2ccc3c(c2)OCCO3)C1 (centres undefined)	none (no result: S-ASM inh, IL-1B inflam inh)
Cc1ccc(C(=O)O)cc1NC(=O)C1CCN(S(=O)(=O)c2ccc3c(c2)OCCO3)CC1	none
COc1ccc(N=C2C(=S)N(c3ccc(OC)cc3)C(=NS(=O)(=O)c3ccccc3)N2c2ccccc2)cc1	TDP1 cell CPT 1.5µM, TDP1 cell noCPT 1.5µM
COc1ccc(OC)c(NC(=O)CNC(=O)c2ccc([N+](=O)[O-])cc2)c1	TDP1 cell CPT inconclusive, TDP1 cell noCPT inconclusive
O=C1c2ccccc2C(=O)N1Cc1cnc(N2CCN(c3ccccc3)CC2)s1	TDP1 cell CPT 8.2µM, TDP1 cell noCPT 12µM
Nc1c(CNCc2nnn(Cc3ccccc3)c2N)nnn1Cc1ccccc1	TDP1 cell CPT inconclusive, TDP1 cell noCPT inconclusive (no result: S-ASM inh)
COc1cccc(CNC(=O)C(=O)NCC(c2ccco2)S(=O)(=O)c2ccccc2)c1 (centres undefined)	TDP1 cell noCPT inconclusive (no result: S-ASM inh, IL-1B inflam inh)
O=[N+]([O-])c1cccc(S(=O)(=O)Nc2ccc(S(=O)(=O)N3CCCC3)cc2)c1	none
CN(C)c1ncc2nc(-c3cc(F)cc(F)c3)c(=O)n(C3CC3)c2n1	none (no result: S-ASM inh, TGFb SMAD3 inh, HepG2 viability, IL-1B inflam inh)
O=C(COc1ccccc1-c1ccccc1)N/N=C/c1ccc2ccccc2c1	TDP1 cell CPT 1.2µM, TDP1 cell noCPT 0.92µM, TGFb SMAD3 inh 7.1µM
CCn1c(=O)cc(OCC(=O)N(C)c2ccccc2F)c2ccccc21	none
COc1ccc(CNC(=O)C2Cc3cc(S(=O)(=O)N4CCCCCC4)ccc3N2C(C)=O)cc1 (centres undefined)	none (no result: S-ASM inh, IL-1B inflam inh)
Cc1ccc(N2CCN(C(C(=O)Nc3c(C)cccc3C)c3cc4ccccc4o3)CC2)cc1 (centres undefined)	TDP1 cell CPT 13µM, TDP1 cell noCPT 13µM (no result: S-ASM inh, TGFb SMAD3 inh, HepG2 viability)
Cc1cccnc1C(NC(=O)C1CCN(CCCc2ccccc2)CC1)c1ccc(Cl)cc1 (centres undefined)	TDP1 cell CPT inconclusive, TDP1 cell noCPT 29.1µM, TGFb SMAD3 inh inconclusive, HepG2 viability 11.2µM, IL-1B inflam inh -57.2 (no result: S-ASM inh)
C[C@H]1CN([C@@H](C)CO)C(=O)CCCn2nncc2CO[C@H]1CN(C)C(=O)c1ccc(N2CCN(C)CC2)cc1	none (no result: S-ASM inh)
COC(=O)C1=CN(c2ccc3c(c2)OCO3)C(N)=C(C#N)C1c1cccc(F)c1 (centres undefined)	TDP1 cell CPT 1.3µM, TDP1 cell noCPT 0.651µM (no result: S-ASM inh, TGFb SMAD3 inh, HepG2 viability)
COc1ccc(OCC(=O)NNC(=S)NC(=O)C2CC2)cc1	TDP1 cell CPT 16µM, TDP1 cell noCPT inconclusive
COC(=O)c1c(N)[nH]c(C(=O)c2ccccc2)c1-c1ccc(Br)cc1	TDP1 cell CPT 16µM, TDP1 cell noCPT inconclusive (no result: S-ASM inh, TGFb SMAD3 inh, HepG2 viability)
CCOc1ccc(NC(=O)c2ccc(F)c(S(=O)(=O)N3CCCC3)c2)cc1	TDP1 cell CPT 9.2µM, TDP1 cell noCPT 11.6µM (no result: S-ASM inh)
CC1(c2nnnn2-c2ccc3c(c2)OCCO3)CCC(=O)N1Cc1cccc(C(F)(F)F)c1 (centres undefined)	TDP1 cell CPT inconclusive, TDP1 cell noCPT inconclusive (no result: S-ASM inh, TGFb SMAD3 inh, HepG2 viability)
CCN(CC)CCN1c2ccccc2Sc2ccc3ccccc3c21	TDP1 cell noCPT 16µM, IL-1B inflam inh -74
Cn1cc(C(=O)N/N=C/c2c(O)ccc3ccccc23)ccc1=O	TDP1 cell CPT 5.2µM, TDP1 cell noCPT 3.7µM
CN(C)c1ccc(N=Nc2ccccc2Br)cc1	none
O=C(c1ccc([N+](=O)[O-])o1)N1CCc2ccccc2C1	TDP1 cell CPT 21µM, TDP1 cell noCPT 15µM, TGFb SMAD3 inh inconclusive
Cc1ccc(C)c(NC(=O)c2cc([N+](=O)[O-])cc([N+](=O)[O-])c2)c1	none
Fc1ccc(-[n+]2nc(Nc3ccccc3)sc2-c2cccc(Cl)c2Cl)cc1	TDP1 cell CPT inconclusive, TDP1 cell noCPT inconclusive
CC(C)CC(=O)Nc1ccccc1N1CCCC1	none
CCc1ccc(Nc2n[n+](-c3ccccc3)c(-c3ccc(OC)c(Br)c3)s2)cc1	TDP1 cell CPT 16µM, TDP1 cell noCPT inconclusive, TGFb SMAD3 inh inconclusive, IL-1B inflam inh inconclusive

Compound activity from PubChem BioAssay.
